TRPML1 ag: activates the human TRPML1 channel; Q9GZU1; 410,000 compounds, 0.12% hits; TRPML1-expressing cells, Ca2+ dye fluorescence, FDSS; activation, % (concentration not given with the values); in the data active = activation above about 50%; inconclusive = mostly about 30% to 49%
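Tetracycline-induced TRPML1-DL cells are seeded and incubated overnight before loading with a no-wash Ca2+ dye and quencher. Agonist activity is taken from the 110 s fluorescence read following compound pin-transfer on an FDSS, before EC80 54-4 challenge.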
TRHR enhancer: allosterically enhances the human TRH receptor. 360,000 compounds, 0.66% hits. P34981. enhancement, % at 2 µM. TRHR cells, fluo-8 calcium fluorescence, EC20 TRH enhancement; in the data active = enhancement above about 30%
Target sequence (P34981 whole entry, looked up): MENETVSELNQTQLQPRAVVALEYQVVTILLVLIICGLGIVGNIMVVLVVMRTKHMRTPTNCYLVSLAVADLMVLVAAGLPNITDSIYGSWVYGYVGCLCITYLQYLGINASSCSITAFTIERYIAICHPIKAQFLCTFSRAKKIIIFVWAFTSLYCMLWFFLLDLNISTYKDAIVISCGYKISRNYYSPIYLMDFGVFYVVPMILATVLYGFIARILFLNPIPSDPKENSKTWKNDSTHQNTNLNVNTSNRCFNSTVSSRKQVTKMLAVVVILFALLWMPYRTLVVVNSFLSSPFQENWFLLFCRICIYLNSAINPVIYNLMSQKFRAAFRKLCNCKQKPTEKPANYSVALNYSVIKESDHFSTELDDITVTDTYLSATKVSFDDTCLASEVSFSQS
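Enhancer read-out: after compound pinning and an initial kinetic agonist-mode read, an EC20 of TRH (10 nM final) was injected and fluo-8 calcium signal (Ex 480/Em 530) followed at 1 s/cycle for 100 cycles in TRHR-expressing cells.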
TRPML1 blocker: inhibitors of human TRPML1 channel | Q9GZU1 | TRPML1-inducible cells, Ca2+ dye fluorescence, FDSS; stronger effect = lower value; inhibition of EC80 agonist-evoked calcium signal | activity change, negative = inhibition, % (test concentration not listed) | 390,000 compounds, 0.02% hits | AID 624415; in the data active = activity change below about -50%; inconclusive = between about -30% and that limit;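 note: stimulus is agonist 54-4 at its EC80 concentration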
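Calcium fluorescence in TRPML1-DL cells induced overnight with Tet: a 110 s read after compound pin addition, then a 110 s antagonist read after challenge with 54-4 at 4 uM final (EC80).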
TRPV1 PAM: potentiators of human vanilloid receptor 1 (TRPV1); TRPV1-expressing cells, Fluo-8 calcium influx, capsaicin EC20 potentiation; Q8NER1; 320,000 compounds, 0.02% hits; potentiation, % at 8.33 µM; in the data active = potentiation above about 80%; inconclusive = between about 30% and that limit
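Cells expressing TRPV1 were dye-loaded with Fluo-8 and read kinetically: 10 s baseline, 3 min after compound (agonist portion), then 2 min after EC20 capsaicin (allosteric enhancer portion). Calcium-bound dye fluorescence at 480/520 nm.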
TRHR agonist: activates the human TRH receptor; activation, % at 2 µM; AID 493084; 360,000 compounds, 0.18% hits; P34981; TRHR cells, calcium flux fluo-8, FDSS agonist mode; in the data active = activation above about 30%
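TRHR-expressing cells, plated overnight in medium with 10% serum, were loaded with fluo-8 calcium dye at room temperature. After a 10 s baseline, library compound was pin-added and calcium release was recorded kinetically (ex 480/em 530) as agonist response.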
TRPV1 ag: agonists of human vanilloid receptor 1 (TRPV1). Q8NER1. TRPV1-expressing cells, Fluo-8 calcium influx, agonist mode. activation, % at 8.33 µM. 320,000 compounds, 0.19% hits; in the data active = activation above about 80%; inconclusive = between about 30% and that limit
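Cells expressing TRPV1 were dye-loaded with Fluo-8 and read kinetically: 10 s baseline, 3 min after compound (agonist portion), then 2 min after EC20 capsaicin (allosteric enhancer portion). Calcium-bound dye fluorescence at 480/520 nm.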
Each line names hits and unclear results; the compound was inactive in the other large screens; ! = repeats disagree. Shown are actives, neighbours in structure and some others; about 0.99% of the full set was active somewhere.

Cc1cc(NC(=O)CSc2nnc(-c3ccccc3Cl)o2)no1	TRHR enhancer 34
CCOC(=O)N1CCN(C(=S)NC2CCCC2)CC1	TRHR enhancer 33
C=CCC1NS(=O)(=O)OC(CCCC)C1O (stereo not given)	TRHR enhancer 34
CCN(CC)c1ccc2cc(C(=O)Nc3ccccn3)c(=O)oc2c1	TRHR agonist 37
O=C(COc1cccnc1[N+](=O)[O-])N1CCc2ccccc21	TRHR enhancer 31
O=C(Nc1ccncc1)C1CCN(S(=O)(=O)c2ccccc2C(F)(F)F)CC1	TRPV1 ag 83
Nc1cccc2[nH]cnc12	none (no result: TRHR enhancer, TRPML1 blocker, TRPV1 PAM, TRHR agonist, TRPV1 ag)
C=CCn1c(COc2ccccc2F)nnc1SCCN1C(=O)c2ccccc2C1=O	TRHR enhancer 38
Cc1ccc(CNC(=O)c2nc(SCc3ccc(F)cc3)ncc2Cl)cc1	TRHR enhancer 42 (no result: TRPV1 PAM, TRPV1 ag)
N#C/C(=C\c1ccc(N2CCOCC2)o1)C(=O)Nc1ccc(O)cc1	none
CCN1CCN(c2nc3c(C)cccn3c(=O)c2/C=C(\C#N)C(=O)NCCOC)CC1	TRHR agonist 30
CC(C)CC(=NNC(=O)c1ccncc1)c1cc(Cl)ccc1O	TRPML1 ag 70.5 (no result: TRHR enhancer, TRPV1 PAM, TRHR agonist, TRPV1 ag)
CNC(=S)N(CCO)Cc1cc2cc3c(cc2[nH]c1=O)OCO3	none
Cc1ccc(C2C(C#N)=C(N)SC(N)=C2C#N)cc1	none
COc1cccc(CN(Cc2ccco2)C(c2ccc(F)cc2)c2nnnn2C(C)(C)C)c1 (stereo not given)	TRPML1 ag 106
Cc1ccc(CN2COc3ccc4c(-c5ccccc5)cc(=O)oc4c3C2)cc1	TRHR enhancer 55 (no result: TRPV1 PAM, TRPV1 ag)
C/C(CC(=O)Nc1ccc2c(c1)OCCO2)=N\NC(=O)Cc1ccccc1	none
CC1CCCCN1C(=O)C1CCN(c2nc(-c3ccccc3)nc3c2CCC3)CC1 (stereo not given)	TRHR enhancer 39
O=S(=O)(c1ccc(Br)cc1)N1CCN(S(=O)(=O)c2ccc3c(c2)OCCO3)CC1	none (no result: TRPML1 ag, TRPML1 blocker, TRPV1 PAM, TRPV1 ag)
O=C(Nc1cc(OC(=O)C(F)(F)F)c2nonc2c1OC(=O)C(F)(F)F)C(F)(F)F	none (no result: TRHR enhancer, TRPML1 blocker, TRPV1 PAM, TRHR agonist, TRPV1 ag)
COc1ccc(NC(=O)/C(C#N)=C/c2ccc(C)o2)cc1	none (no result: TRPV1 PAM, TRPV1 ag)
CSc1ncc(Cl)c(C(=O)Nc2c(C(=O)c3ccc(C)cc3)oc3ccccc23)n1	none (no result: TRPV1 PAM, TRPV1 ag)
COc1ccc(C(=O)Nc2nc3ccccc3s2)cc1	TRPV1 ag 96
COc1ccc(C(=O)C=Cc2ccc3c(c2)OCO3)cc1OC	none (no result: TRHR enhancer, TRPV1 PAM, TRHR agonist, TRPV1 ag)
CCCN1C(=O)/C(=C/c2c(N3CCNC(=O)C3CC(=O)OCC)nc3c(C)cccn3c2=O)SC1=S (stereo not given)	TRHR agonist 68, TRPV1 ag inconclusive
C=CCn1c(SCCN2C(=O)c3ccccc3C2=O)nc2scc(-c3ccc(F)cc3)c2c1=O	none (no result: TRHR enhancer, TRPV1 PAM, TRHR agonist, TRPV1 ag)
Cn1nnnc1Sc1ncnc2scc(-c3ccc(N)cc3)c12	none (no result: TRPML1 ag, TRPML1 blocker, TRPV1 PAM, TRPV1 ag)
Cc1ccccc1C(=O)Nc1nnc(S(=O)(=O)N(C)Cc2ccc(Cl)cc2)s1	TRHR enhancer 43.0 (no result: TRPV1 PAM, TRPV1 ag)
CC(C)N(c1ccc(C=O)cc1)C(C)C	none (no result: TRHR enhancer, TRPML1 blocker, TRPV1 PAM, TRHR agonist, TRPV1 ag)
COc1cccc(NC(=O)c2ccc(S(=O)(=O)NCc3cccnc3)cc2)c1	none
O=S(=O)(NCCNCC=Cc1ccc(Br)cc1)c1cccc2cnccc12	none (no result: TRHR enhancer, TRPML1 blocker, TRPV1 PAM, TRHR agonist, TRPV1 ag)
CC1CCN(CCCNS(=O)(=O)c2cc(Br)cc3c2N(C(=O)C2CC2)CC3)CC1	TRHR enhancer 33
CC(C)(C)OC(=O)Cc1nnc(-c2cc3ccccc3[nH]2)s1	none (no result: TRPML1 ag, TRPML1 blocker, TRPV1 PAM, TRPV1 ag)
CC(=O)c1c(C)n(CC(=O)NCc2ccco2)c2ccccc12	TRHR enhancer 35
CCOC(=O)c1nc2sc3c(c2c(=O)n1C(C)C(=O)OCC)CCCC3 (stereo not given)	TRPV1 ag 80.2
CC(=O)Nc1cc(O)c2nonc2c1O	none (no result: TRHR enhancer, TRPML1 blocker, TRPV1 PAM, TRHR agonist, TRPV1 ag)

Screening results: PubChem, National Center for Advancing Translational Sciences (NCATS)
